Data published in PubChem BioAssay (NCI).
Compounds without any hit were thinned out: in the full panel of roughly 79,000, 15% have a hit. Unmarked numbers belong to inactive results. Activity calls are given as the source filed them. Rule as the data show it: active = growth inhibition above about 70%; inactive = the rest.

Columns and labels:
[1] = NCI Yeast Anticancer Drug Screen. Data for the rad50 strain (AID 155);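 also: 0% = growth of vehicle-only cultures of the same strain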; conditions: S. cerevisiae rad50 strain growth inhibition, hits give high values; at 50.0 µM unless noted
In short: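 Genetically altered yeast (DNA repair pathway); compound treatment; growth inhibition vs vehicle ctrl.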

[2] = NCI Yeast Anticancer Drug Screen. Data for the mec2-1 strain (AID 157); conditions: S. cerevisiae mec2-1 strain, hits give high values; at 50.0 µM unless noted
In short: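 Compounds were applied to mec2-1 yeast cells. Their growth was then compared with that of vehicle-treated cultures to give growth inhibition.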

[3] = NCI Yeast Anticancer Drug Screen. Data for the sgs1 mgt1 strain (AID 161);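 also: 0% = growth of cultures given vehicle only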; conditions: S. cerevisiae sgs1 mgt1 strain, hits give high values; at 50.0 µM unless noted
In short: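 Yeast cells carrying a defined DNA-repair defect were exposed to test compounds. Growth inhibition was measured relative to vehicle-treated controls.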

[4] = NCI Yeast Anticancer Drug Screen. Data for the cln2 rad14 strain (AID 165);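 also: 0% = growth equal to vehicle treated cultures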; conditions: S. cerevisiae cln2 rad14 strain, hits give high values; at 50.0 µM unless noted
In short: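 Strain: cln2 rad14 yeast, altered in cell cycle control and DNA damage repair. Read-out: growth inhibition vs vehicle.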

[5] = NCI Yeast Anticancer Drug Screen. Data for the bub3 strain (AID 167); conditions: S. cerevisiae bub3 mutant strain, hits give high values; at 50.0 µM unless noted
In short: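 Yeast carrying a defined mutation is treated with each compound, and growth is compared with that of vehicle-exposed cells to give inhibition.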

[6] = NCI Yeast Anticancer Drug Screen. Data for the mlh1 rad18 strain (AID 175); conditions: S. cerevisiae mlh1 rad18 strain growth inhibition, hits give high values; at 50.0 µM unless noted
In short: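 A repair-deficient yeast strain is exposed to test compound, and growth is scored relative to vehicle-treated controls.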

Structure (SMILES)	growth inhibition [1]	growth inhibition [2] [%]	growth inhibition [3]	growth inhibition [4]	growth inhibition [5]	growth inhibition [6]
O=C(O)/C=C\C(=O)Nc1ccc2c(c1)Cc1cc(O)ccc1-2	7.95%	30.8	17.8%	25.7%	21.9%	-0.3%
C=C1[C@@H](O)C[C@@H]2C[C@@]3(C)[C@H](C(C)(C)C[C@@H]3O)C12O (stereo not given in full)	-4.25%	-17.5	-20.9%	5%	-19%	-20.2%
O=C1CN(c2cccc(C(F)(F)F)c2)C(=O)CN1/N=C/c1ccc[nH]1	-27.7%	-3.25	9.45%	15.8%	-7.1%	-5.4%
CC1=CC(=O)CC(C)(C)C1	1.45%	5.95	-1.7%	6.4%	17.1%	3.45%
Cc1[nH]c(=O)nc2nc3ccc(Cl)cc3c(N(CCO)CCO)c12	-24.3%	-20.8	-12.8%	19.2%	19.9%	-8.7%
COc1cccc(C(c2ccccc2)C(CC(=O)O)CC(=O)O)c1 (stereo not given)	8.8%	8.6	-12.8%	4%	-2.1%	-16.5%
CC(C)N(C(=O)c1ccc(C(=O)N(c2ccccc2)C(C)C)cc1)c1ccccc1	-40.5%	-7.45	-1.25%	36%	-3.45%	14.4%
Cc1c(C(=O)C/C(=N/NC(=O)C[n+]2ccccc2)C(=O)Nc2ccccc2)[n+](=O)c2ccccc2n1O	-37.5%	0.2	-40.7%	-0.7%	-15.2%	-31.4%
CCn1c(CCCc2nc3c([nH]2)c(=O)n(C)c(=O)n3C)nc2c1c(=O)n(C)c(=O)n2C	6.65%	-38.8	-45.1%	33.2%	-40.7%	-15.3%
Oc1cc2c(cc1-c1cc3c(cc1O)OCO3)OCO2	-21.1%	-15.3	-5.15%	-41%	-3.2%	0.55%
O=C(/C(=C1\SS/C(=C(/C(=O)c2ccccc2)c2ccccc2)S1)c1ccccc1)c1ccccc1	34.6%	14.6	17.7%	7.3%	5.75%	6.45%
CNC(=O)Nc1cccc(C(=O)O)c1	-0.3%	-16.8	-11.1%	-50.9%	4.35%	4.35%
CC(=O)OC(C(=O)NNC(=O)OC(C)(C)C)c1ccccc1 (stereo not given)	-35.6%	-49.4	-38%	-19.4%	-13.4%	-29.2%
CCOC(=O)N1C(=O)C2C3C=CC(C2C1=O)C1C2C(=O)N(C(=O)OCC)C(=O)C2C31 (stereo not given)	1.4%	-3.15	-37.4%	-0.55%	-19.9%	-37.6%
Cc1cccc(C(=O)OCC2CCCO2)c1 (stereo not given)	-0.2%	11.7	8.15%	-22.6%	8.8%	-3.4%
CC(C)(C)OC(=O)/N=C/c1c(O)c2ccccc2oc1=O	-36.5%	-20.5	-21.8%	9.75%	-17.4%	-26%
COC(=O)C1CCC(=O)N1Cc1cccs1 (stereo not given)	-22.9%	-1.7	-11.1%	22.1%	3.55%	-13.2%
CCOC(=O)c1ccc(N=Cc2ccc(N(CCC#N)CCC#N)cc2)cc1	9.35%	1.65	-7.25%	3.7%	-1.5%	-7.45%
CC(=O)c1sc2[n+](c1C)C(=O)/C(=C\c1ccccc1Cl)S2	15.7%	-17.6	-1%	10.2%	-7.75%	-3%
Cc1cccc(C)c1NC(=S)N/C=C(\C#N)C(N)=O	-53.2%	-72.2	-25%	-21.6%	-8.65%	-49.4%

Structure (SMILES)	growth inhibition [1]	growth inhibition [2] [%]	growth inhibition [3]	growth inhibition [4]	growth inhibition [5]	growth inhibition [6]
N#Cc1c(N2CCCC2)nsc1Nc1ccc(F)cc1	2.6%	2.85	0.8%	-16%	4.4%	-9%
CC(C)OC(=O)Oc1cccc(OC(=O)OC(C)C)c1	3.15%	-28.8	2.15%	6.95%	8.5%	9.3%
CCCCCCOc1ccccc1CO	14.7%	10.6	-1.5%	2%	-8.15%	10.8%
O=Cc1ccccc1OCCOc1ccccc1C=O	8.7%	1.35	10.2%	-24%	9.4%	19.1%
COc1ccc(NC(C)=O)cc1	24.8%	3.2	2.7%	13.8%	11.8%	-11.1%
O=C1c2c(ccc3c2CCCC3)CC1Cc1ccc2c(c1)CCCC2 (stereo not given)	-22%	-15.2	-18.8%	-25.1%	-17.4%	-37.7%
COC(=O)N1C=NC2C3(C)C(C)=C(C)C3(C)C21C (stereo not given)	0.35%	-3.55	-4.1%	-24.9%	-0.4%	-7.45%
Cn1nnn(Cc2ccccc2)/c1=N/C(=S)Nc1ccccc1	-11.6%	-6.75	-4.05%	-7.45%	3.1%	-21.4%
c1ccc(N=C(Nc2ccccn2)Nc2ccccn2)nc1	5.15%	-7.2	1.1%	-34%	-14.7%	-25.1%
Cc1nc(-c2cccnc2)sc1C(=O)CC(=O)C(=O)Nc1cccc(NC(=O)C(=O)CC(=O)c2sc(-c3cccnc3)nc2C)n1	20.2%	-0.75	-21.6%	0.1%	-12.9%	6.85%
COc1ccc2cc3n(c(=O)c2c1OC)CCc1cc2c(cc1-3)OCO2	11.9%	-20.7	14.2%	25.4%	2.8%	-0.45%
Cc1ccc(S(=O)(=O)c2c3[nH]c4ccccc4nc3n3c2nc2ccccc23)cc1	-14.2%	-45.5	-19.2%	-87.3%	-26.8%	-14.3%
Nc1nc(CC2(O)CCCCC2)cc(-c2ccccc2)n1	49%	29.6	21.1%	55.2%	45.5%	44.8%
CNc1nc(=O)[nH]c(C)c1[N+](=O)[O-]	19.9%	4.45	-6.9%	-60.8%	-4%	12.6%
c1ccc(CNc2nn[nH]n2)cc1	2.65%	5.1	-5.9%	-20.6%	4.2%	9%
CC1(C)N=C(N)N=C(N)N1c1ccc(N)cc1	1.7%	-3.8	2.75%	-36.8%	-21.4%	7.8%
CCCCCCCCCCCC(=O)NC(=S)Nc1cccc(O)c1	84.3% (active)	63.8	74.4% (active)	90.3% (active)	93% (active)	81.4% (active)
CCCCOC(=O)NC(Nc1ccc(S(N)(=O)=O)cc1)(C(F)(F)F)C(F)(F)F	5.95%	7.9	2.95%	-1.4%	12.1%	18.3%
Cc1ccc(S(=O)(=O)N2C(=O)CCC2C(=O)O)cc1 (stereo not given)	-0.95%	-5.65	10.6%	-17.1%	2.2%	2.7%
O=C(COc1cc(Cl)c(Cl)cc1Cl)Nc1ccc(Cl)cc1	14.7%	19.9	18%	17.2%	17.1%	11.2%
